Experimental data reported in PubChem BioAssay AID504652 (National Center for Advancing Translational Sciences (NCATS), 2011).
Several values for one entry are separate records, joined by “and”; a condition that tells them apart may be missing. Identical values can stand only once. Out of some 360,000 compounds screened, about 11,000 (3.1%) were called active. The sample holds actives, similar compounds and a random draw of the others, so the mix is not that of the screen. Cut-off read from the data, not from the text of the source: active = activity change below about -30%; inactive = the rest. The source holds several records for some structures; these can differ, active in one and inactive in another.
% is set by controls: 0 for no effect and ±100 for the full control effect.

These compounds were tested against D(1A) dopamine receptor (Homo sapiens) (UniProt P21728) (assay: Antagonist of Human D 1 Dopamine Receptor: qHTS). Details: HEK293 TREx D1 cells, calcium flux, dopamine EC80; at 10 µM; stronger effect = lower value.
Chain of D(1A) dopamine receptor (Homo sapiens) (P21728 whole entry, looked up): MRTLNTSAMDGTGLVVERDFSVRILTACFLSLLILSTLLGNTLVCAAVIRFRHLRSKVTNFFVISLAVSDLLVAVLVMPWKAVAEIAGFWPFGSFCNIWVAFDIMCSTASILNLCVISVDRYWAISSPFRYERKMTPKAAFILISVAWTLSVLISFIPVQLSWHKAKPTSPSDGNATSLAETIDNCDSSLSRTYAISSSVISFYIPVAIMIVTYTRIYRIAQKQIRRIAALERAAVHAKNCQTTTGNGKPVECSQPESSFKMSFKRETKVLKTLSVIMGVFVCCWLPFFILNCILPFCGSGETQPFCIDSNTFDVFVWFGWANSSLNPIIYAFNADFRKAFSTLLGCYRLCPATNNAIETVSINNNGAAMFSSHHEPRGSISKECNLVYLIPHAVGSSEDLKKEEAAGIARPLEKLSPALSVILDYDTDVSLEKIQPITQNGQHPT
Summary of the method: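 Cells carrying a force-coupled, tetracycline-inducible human D1 receptor report calcium flux. Each well gets a 10 s baseline, compound with 180 s monitoring, then an EC80 dopamine stimulus with a second 180 s kinetic read.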
With `Cc1nc(SC(C)C)[nH]c(=O)c1Cc1ccccc1` the activity change, negative = inhibition was -31.2% (active). For `CCc1ccc(S(=O)(=O)Nc2cc3c(C(=O)OCc4ccccc4)c(C)oc3c3ccccc23)cc1`, the activity change, negative = inhibition was 7.58% (inactive). With `COC(=O)c1ccc(NC(=O)c2cnn(-c3ccc(Cl)cc3)c2C2CCN(C(=O)OC(C)(C)C)CC2)cc1` the activity change, negative = inhibition was 8.43% (inactive). In the case of `CCOC(=O)C1CCN(c2ncnc3c2c(-c2ccccc2)cn3-c2cccc(C)c2)CC1`, the activity change, negative = inhibition is reported as 7.99% (inactive). For `Oc1c(C(c2ccccn2)N2CCOCC2)ccc2cccnc12` (stereo not drawn), the activity change, negative = inhibition was -33.9% (active). With `CCOC(=O)c1ccc(NC(=O)C2CCN(S(=O)(=O)c3ccc4c(c3)CCCC(=O)N4)CC2)cc1` the activity change, negative = inhibition was 2.67% (inactive). With `O=C(NCCc1ccccc1)c1cnc2sc(N3CCCC3)nn2c1=O` the activity change, negative = inhibition was 8.92% (inactive). With `COc1cc(NS(=O)(=O)c2ccc(NC(=O)c3ccc(S(=O)(=O)N4CCCCC4)cc3)cc2)ncn1` the activity change, negative = inhibition was -62.1% (active). In the case of `COc1ccc(OCCNC(=O)c2cc(C3CC3)nc3c2cnn3C(C)C)cc1`, the activity change, negative = inhibition is reported as -8.1% (inactive). With `Cc1ccc(NC(=O)CCNS(=O)(=O)c2ccc3c(c2)oc(=O)n3C)cc1C` the activity change, negative = inhibition was -0.228% (inactive). With `O=S(=O)(Nc1ccccc1Br)c1cccs1` the activity change, negative = inhibition was 11.5% (inactive). `Cc1oc2ncnc(N3CCCCC3)c2c1C(=O)N1CCN(c2cccc(Cl)c2)CC1` was tested, and the activity change, negative = inhibition was -0.886% (inactive). `Cc1cc(C)c(NC(=O)CSc2nc3nccnc3c(=O)n2CCc2c[nH]c3ccccc23)c(C)c1` was tested, and the activity change, negative = inhibition was 1.52% (inactive). In the case of `Cc1ccc(-c2nnc(SCC(=O)NCc3ccccc3)nc2-c2ccc(C)cc2)cc1`, the activity change, negative = inhibition is reported as -16.8% (inactive). In the case of `CCCCC(=O)Nc1nc(C)c(-c2csc(Nc3ccc(Cl)cc3)n2)s1`, the activity change, negative = inhibition is reported as 103% (inactive). In the case of `CCOC(=O)c1c(NC(=O)c2cc(CC)on2)sc(C(C)=O)c1C`, the activity change, negative = inhibition is reported as -23.3% (inactive). In the case of `CC1=C(c2ccc(Cl)cc2)S(=O)(=O)N=C1N1CCN(c2cc(C)ccc2C)CC1`, the activity change, negative = inhibition is reported as 3.21% (inactive). In the case of `Cc1ccc(Cl)cc1NC(=O)CCC(=O)N1CC(C)Sc2ccccc21` (stereo not drawn), the activity change, negative = inhibition is reported as 0.985% (inactive). With `OC(COc1ccc2c(c1)CCC2)CN1CCN(c2cccc(Cl)c2)CC1` (stereo not drawn) the activity change, negative = inhibition was -0.524% (inactive). `CCOC(=O)c1[nH]c2ccc(OC)cc2c1NC(=O)N1CCOCC1` was tested, and the activity change, negative = inhibition was -7.34% (inactive). With `COC(=O)c1sccc1NC(=O)c1ccc(Cl)cc1` the activity change, negative = inhibition was 1.11% (inactive). With `O=c1onc(-c2c(F)cccc2F)n1-c1ccccc1Cl` the activity change, negative = inhibition was -36.4% (active). For `CCOC(=O)[C@@H]1[C@H]2COc3cc(OC)ccc3[C@H]2N2C(=O)N(c3ccc(F)cc3)C(=O)[C@]12C`, the activity change, negative = inhibition was -0.628% (inactive). In the case of `COc1ccc(Cl)cc1-n1c(CCC(=O)O)ccc1-c1ccc(C)cc1`, the activity change, negative = inhibition is reported as -15.3% (inactive). In the case of `Clc1cccc(Cl)c1OCCOCCNCc1ccccc1`, the activity change, negative = inhibition is reported as -39.7% (active). In the case of `Cc1ccc(Cl)c(OCC(=O)N(C)CC(=O)Nc2ccc(N3CCOCC3)cc2)c1`, the activity change, negative = inhibition is reported as -14.5% (inactive). With `CCc1ccccc1NC(=O)c1ccc2nc(CCc3ccccc3)oc2c1` the activity change, negative = inhibition was -9.13% (inactive). With `O=C(Nc1nnc(C2CC2)s1)c1ccccn1` the activity change, negative = inhibition was -8.58% (inactive). With `COc1ccc(CCNC(=O)Cn2c(=O)n(-c3ccccc3)c(=O)c3c(C)c(C)sc32)cc1OC` the activity change, negative = inhibition was 2.12% (inactive). With `N=c1n(CCc2ccccc2)c2ccccc2n1Cc1ccccc1F` the activity change, negative = inhibition was -72.5% (active). With `Cc1ccc(OCC(=O)OC(C)CN(C)Cc2ccccc2)cc1` (stereo not drawn) the activity change, negative = inhibition was -3.69% (inactive). For `Cc1c(C(=O)N2CCOCC2)[nH]c2ccc(OCc3ccccc3)cc12`, the activity change, negative = inhibition was -45.7% (active). For `Cc1ccccc1C(=O)Nc1cc(C)c(O)c(-c2nc3ccccc3o2)c1`, the activity change, negative = inhibition was 5.18% (inactive). With `COc1ccc(/C(N)=N/OC(=O)CCCc2ccccc2)cc1` the activity change, negative = inhibition was -50.3% (active). `CCOc1ccccc1CNCc1c(C(=O)O)c(C)n(Cc2ccc(C)cc2)c1C` was tested, and the activity change, negative = inhibition was 0.5% (inactive). With `CC(=O)c1ccc(NC(=O)CSc2c(C(C)C)cnc3c2c(=O)n(C)c(=O)n3C)cc1` the activity change, negative = inhibition was 1.89% (inactive). With `COCc1ccc(CN2CCC(Oc3ccc(C(=O)NCc4ccccn4)cc3)CC2)o1` the activity change, negative = inhibition was -5.9% (inactive). For `CCCN(CCC)C(=O)Cn1c(=O)n(-c2ccc(Cl)cc2)c(=O)c2c3c(sc21)CCCCC3`, the activity change, negative = inhibition was 10.1% (inactive). `COc1ccccc1CNC(=O)CS(=O)(=O)c1cccc2nsnc12` was tested, and the activity change, negative = inhibition was 13.8% (inactive). In the case of `Cc1ccc(Nc2c3c(nc4ccccc24)CCC3)cc1`, the activity change, negative = inhibition is reported as -39.1% (active). For `CCN(CC)C(=O)C(=O)c1cn(CC(=O)NCc2ccc3c(c2)OCO3)c2ccccc12`, the activity change, negative = inhibition was -3.14% (inactive). `CC(OC(=O)CCCc1c[nH]c2ccccc12)C(=O)Nc1ccc(S(N)(=O)=O)cc1` (stereo not drawn) was tested, and the activity change, negative = inhibition was 8.67% (inactive). With `CCc1nnc2c3ccccc3nc(N3CCN(c4ccc(C)cc4C)CC3)n12` the activity change, negative = inhibition was -4.28% (inactive). `CCc1ccc(NC(=O)CN2C(=O)CCSc3ccc(S(=O)(=O)N4CCCC4)cc32)cc1` was tested, and the activity change, negative = inhibition was 4.1% (inactive). `CC(C)c1ccc(NS(=O)(=O)c2ccc3[nH]cc(C(=O)NC4CCCC4)c(=O)c3c2)cc1` was tested, and the activity change, negative = inhibition was 19.6% (inactive). With `Cc1c(C(=O)Nc2cccc(-c3nnc4n3CCCCC4)c2)oc2ccccc12` the activity change, negative = inhibition was -14.2% (inactive). `CCc1cc2c(cc(C(=O)OC)n2Cc2nc(-c3ccc(C)cc3)oc2C)s1` was tested, and the activity change, negative = inhibition was 10.2% (inactive). `CCc1ccc(CNC(=O)c2ccc(CS(=O)c3ccc(Br)cc3)o2)cc1` (stereo not drawn) was tested, and the activity change, negative = inhibition was 6.94% (inactive). For `COc1cc(NC(=O)CCn2nc(C)cc2C)cc(OC)c1OC`, the activity change, negative = inhibition was 34.5% (inactive). `Cc1ccc(Cl)cc1-n1ncc2c(N3CCC(C(N)=O)CC3)ncnc21` was tested, and the activity change, negative = inhibition was -13.9% (inactive). For `COc1ccc(-c2nnc(SCC(=O)Nc3ccc(C(C)C)cc3)nc2-c2ccc(OC)c(OC)c2)cc1OC`, the activity change, negative = inhibition was -19.7% (inactive). In the case of `Cc1ccc(Nc2ccc(C(N)=O)cc2[N+](=O)[O-])cc1`, the activity change, negative = inhibition is reported as -47.2% (active). `O=C(CSc1ccccc1)Nc1cccc(S(=O)(=O)N2CCOCC2)c1` was tested, and the activity change, negative = inhibition was -24.4% (inactive). For `CCCCCn1c(=O)[nH]c2cc(C(=O)Nc3cc(C)cc(C)c3)ccc2c1=O`, the activity change, negative = inhibition was -6.59% (inactive). With `COc1cc(CCC(=O)N2CCN(c3ccccc3Cl)CC2)cc(OC)c1OC` the activity change, negative = inhibition was -35% (active). With `Cc1ccccc1CN1C(=O)c2ccccc2Sc2ccc(C(=O)NCCCN3CCOCC3)cc21` the activity change, negative = inhibition was -9.56% (inactive) and -12% (inactive). With `CCCOC(=O)c1c(NC(=O)c2cc3nc(-c4ccc(OC)cc4)cc(C(F)(F)F)n3n2)sc2c1CCCC2` the activity change, negative = inhibition was 1.36% (inactive). In the case of `CCC(=O)Nc1ccc(S(=O)(=O)NCC2CCCO2)cc1` (stereo not drawn), the activity change, negative = inhibition is reported as -9.18% (inactive). With `Cc1ccc2nc(NC3=NCN(CCc4ccccc4)CN3)nc(C)c2c1` the activity change, negative = inhibition was 8.22% (inactive). For `COc1ccc(CNC(=O)c2cc3c(-c4ccccc4F)nn(C)c3s2)c(OC)c1`, the activity change, negative = inhibition was 8.78% (inactive). With `COc1ccccc1-c1cc(C(F)(F)F)nc(S(=O)(=O)CCCC(=O)Nc2ccc(F)cc2F)n1` the activity change, negative = inhibition was -9.9% (inactive). `Cc1ccc(NC(=O)Cn2nnc3sc4c(c3c2=O)CCC(C)C4)cc1` (stereo not drawn) was tested, and the activity change, negative = inhibition was -17.2% (inactive). With `Cc1ccc2c(=O)c(C(=O)c3cccc(Cl)c3)cn(CC(=O)NCc3ccccc3)c2n1` the activity change, negative = inhibition was -33.4% (active). For `Cc1cccc(-c2noc(CCC(=O)NC3CCCC3)n2)c1`, the activity change, negative = inhibition was -18.1% (inactive). For `Cc1ccccc1NC(=O)CN1C(=O)C(C)(C)c2ccccc21`, the activity change, negative = inhibition was 10.3% (inactive). With `CC(CCCc1ccccc1)NC(=O)c1nn(-c2ccc(Cl)cc2)nc1CO` (stereo not drawn) the activity change, negative = inhibition was 3.03% (inactive). With `COc1ccc(Cn2ccn(Cc3cccc(OC)c3)c(=O)c2=O)cc1` the activity change, negative = inhibition was -44.5% (active). For `O=C(Cn1[nH]c(=O)c2ccccc2c1=O)Nc1cccc(-c2nnc3n2CCCCC3)c1`, the activity change, negative = inhibition was -31.5% (active). With `Cc1cccc(NC(c2cccc(F)c2)c2ccc3ccc(C)nc3c2O)n1` (stereo not drawn) the activity change, negative = inhibition was -16.7% (inactive). For `Cc1ccccc1C(=O)N1CCN(c2ccc(NC(=O)c3cccs3)cc2)CC1`, the activity change, negative = inhibition was -61.2% (active). In the case of `COc1ccc(Cl)cc1NC(=O)NC(C)C(C)(C)C` (stereo not drawn), the activity change, negative = inhibition is reported as -26.1% (inactive). In the case of `O=C(c1cc(-c2ccc(F)cc2)on1)N1CCN(c2ccc(F)cc2)CC1`, the activity change, negative = inhibition is reported as 6.41% (inactive) and -30% (active). With `Cc1cc(C)c2nc(N(CCN(C)C)C(=O)/C=C/c3cccs3)sc2c1` the activity change, negative = inhibition was 6.71% (inactive). For `CCCOc1ccc(/C(O)=C2/C(=O)C(=O)N(CCN(C)C)C2c2ccc(OC)c(OC)c2)cc1` (stereo not drawn), the activity change, negative = inhibition was -33.3% (active). With `CC(C)OCCCn1c(SCC(=O)c2ccccc2)nc2c(sc3ccccc32)c1=O` the activity change, negative = inhibition was 4.36% (inactive). In the case of `Cc1nc(CNS(=O)(=O)c2ccc(Oc3ccccc3)cc2)cs1`, the activity change, negative = inhibition is reported as -42.6% (active). For `CCOC(=O)c1cccc(NC(=O)C2CCCN(S(=O)(=O)c3cnc[nH]3)C2)c1` (stereo not drawn), the activity change, negative = inhibition was -31.2% (active). In the case of `COc1cccc2cc(-c3nc(Cl)c4c5c(sc4n3)CC(C)CC5)c(=O)oc12` (stereo not drawn), the activity change, negative = inhibition is reported as 7.27% (inactive). For `COc1ccccc1N1CCN(CCCNC(=O)c2cnn(-c3ccccc3Cl)c2C2CCN(C(=O)OC(C)(C)C)CC2)CC1`, the activity change, negative = inhibition was -8.92% (inactive). With `O=C(c1ccc(F)c(S(=O)(=O)N2CCOCC2)c1)N(CCc1ccccc1)Cc1ccccc1` the activity change, negative = inhibition was -39.2% (active). `COc1cccc(NC(=O)N(Cc2cn(C)c3ccccc23)C2CCCCCC2)c1` was tested, and the activity change, negative = inhibition was 17.7% (inactive). With `Cc1cccc(NC(=O)c2cc3c(C)nn(-c4ccccc4)c3s2)c1` the activity change, negative = inhibition was 1.08% (inactive). In the case of `Cc1cc(C(=O)Nc2ccc(C)c(S(=O)(=O)N3CCOCC3)c2)c2ccccc2n1`, the activity change, negative = inhibition is reported as 11.4% (inactive). With `O=c1c(=O)n(Cc2c(F)cccc2Cl)ccn1Cc1ccccc1` the activity change, negative = inhibition was -3.28% (inactive). `Cc1ccc(C(=O)N/C(=C\c2cn(C)c3ccccc23)C(=O)N2CCN(C)CC2)cc1` was tested, and the activity change, negative = inhibition was 10.2% (inactive). With `Cn1cc(S(=O)(=O)N2CCCCCC2)cc1C(=O)N1CCN(c2ccc(F)cc2)CC1` the activity change, negative = inhibition was 5.3% (inactive). `CCOc1ccc(C(=O)NC(=S)Nc2ccc(N3CCOCC3)c(Cl)c2)cc1[N+](=O)[O-]` was tested, and the activity change, negative = inhibition was -18.8% (inactive). In the case of `O=C(NCCc1csc(-c2ccc(C(F)(F)F)cc2)n1)C(=O)Nc1ccc(F)c(Cl)c1`, the activity change, negative = inhibition is reported as -0.398% (inactive).
